Screening data as filed in PubChem.
Pf Dd2 growth – qHTS Primary assay for Inhibitors of Plasmodium falciparum Dd2 growth in vitro | P. falciparum Dd2 growth, SYBR Green, 72 h | Potency, µM (doses to about 28.9 µM), inactives show top-dose activity, negative = inhibition, hits mostly inhibitors | 4.3% of 120,000 active | AID 1347417, 2020; active = well fitted inhibition curve with a large enough effect;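 also: plate controls were DMSO vehicle for no effect and reference drug for full effect; nearly all actives have a fitted effect of over 65% in size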
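Readout: SYBR Green fluorescence, 485 nm excitation, 535 nm emission, after ~16 h lysis at 37C. Before that, Dd2-infected red cells (2.5% hematocrit) grew 72 h with compound, 29 uM top final concentration.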
Active calls of the source: *; i = inactive; ! = a repeat was not active; [ ] = remark or other dose. The entries come from a sample that favours hits as a whole. Potency is read from the fitted curve at half-maximal effect.

SMILES	Pf Dd2 growth
Cc1noc(C)c1S(=O)(=O)N1CC(N(C)Cc2cccnc2)C1	-14%
COc1ccc(/C=C/C(=O)Nc2cc(-c3nc4ccccc4o3)ccc2OC)cc1	i
FC(F)(F)Oc1cccc(CN2CCC[C@H]2c2nc(-c3ccc(N4CCOCC4)nc3)no2)c1	-12%
COc1ccc(Nc2c(-c3ccco3)nc3cccc(C)n23)cc1	-18%
COCc1cn([C@H]2CO[C@H]3[C@@H]2OC[C@@H]3N)nn1	6%[44.1 µM]
Clc1ccc(CNC[C@H]2Cn3c(-c4ccccc4)cnc3CO2)cc1	-12%[44.1 µM]
C=CCNC(=O)CCc1c(C)nn(-c2ccc(F)cc2)c1Oc1ccccc1C	i
CC1=C[C@@H](CN2CCC[C@H]2CO)[C@H](C(C)C)C[C@H]1Cc1nnc(-c2cncn2C)o1	-33%[44.1 µM]
COc1cccc(NC(=O)NC[C@H]2O[C@@H](CO)[C@@H](O)[C@H]2N2CCN(c3ccccc3OC)CC2)c1	-1%
CCOc1ccc(NC(=O)N2CCc3cc(OC)c(OC)cc3C2CNC(=O)CC(C)C)cc1 (stereo not drawn)	i
CS(=O)(=O)N1CCC(C2CCN(Cc3ccncc3)C2)CC1 (stereo not drawn)	-2%
CC(NC(=O)COc1ccc(F)cc1)C(=O)N1CCN(c2ccccn2)CC1 (stereo not drawn)	i
CCC(CC)n1c(=O)n(CCCc2cccnc2)c2cc(C(=O)O)cnc21	-9%
CCC(=O)N1CCc2cc(CNS(=O)(=O)c3cccs3)ccc21	-9%
Cc1ccc(NC(=O)C2CCN(S(=O)(=O)c3cccc4nsnc34)CC2)cc1F	-16%
CCOC(=O)c1ccc(NC(=O)c2ccc3c(c2)N(CC)C2CCCCN2C3=O)cc1 (stereo not drawn)	-8%
Cc1ccsc1C(=O)N1CCC2(CC1)CC(N(Cc1ccc(F)cc1)C1CC1)CCO2 (stereo not drawn)	10µM*
Cc1ccc(C(=O)N2CCCN(c3nc4ncccc4o3)CC2)cc1	13%[44.1 µM]
CCOc1ccc(/C=C/c2nc3ccccc3n2S(=O)(=O)c2cccc(Cl)c2)cc1	3.5µM*
COc1ccccc1OCC(=O)NCC1CCCN(Cc2ccc(C3CCCC3)s2)C1 (stereo not drawn)	i
Cc1ccc(C(=O)CSc2nc3cc(C(=O)NC4CCCC4)ccc3c(=O)n2CC2CCCO2)c(C)c1 (stereo not drawn)	-3%
COc1ccc2cc1Nc1ccc(cc1)C[C@H](NCc1cccc(O)c1)C(=O)N(C)[C@@H](C(=O)Nc1ccccc1)C2	4.5µM*
CCOC(=O)c1cnc2c(C)c(Cl)ccc2c1NCCc1ccccc1	-10%
Cn1nccc1C(=O)N[C@@H]1CN(Cc2ccccc2)C[C@H]1CO	13µM*
Cc1ccccc1S(=O)(=O)N1CCCC(CCC(=O)Nc2cccc(Cl)c2)C1 (stereo not drawn)	13µM*
SMILES	Pf Dd2 growth
O=C(c1ccc(Br)o1)N1CCCN(c2cc(-c3ccc(F)cc3)[nH]n2)CC1	-20%
O=C(CC1CCOC2(CCN(S(=O)(=O)Cc3ccccc3F)CC2)C1)NC1CC1 (stereo not drawn)	i
COc1ncccc1-c1ccc2ncn(Cc3ccccn3)c(=O)c2n1	i
Cc1ccc(NC(=O)C2Cn3cccc3C(=O)N2C)cc1 (stereo not drawn)	i
Cc1ncsc1CN1CCC(C2CCN(S(C)(=O)=O)CC2)C1 (stereo not drawn)	-16%
Fc1ccccc1N1CCN(c2ncc3c(n2)CCN(Cc2cc(Br)cs2)C3)CC1	-19%
O=C(Cc1ccccc1)N1CCC(Oc2cnc3c(ccn3-c3cncnc3)c2)CC1	13µM*
COc1cccc(C(=O)N[C@@H]2CN(S(C)(=O)=O)C[C@H]2CN(C)C)c1	-3%
CC1=C(c2ccc(Cl)cc2)S(=O)(=O)N=C1N1CCN(c2cccc(C)c2C)CC1	-14%
CCOc1ccccc1CN1CCC2(CCN(C(=O)Cc3ccccn3)CC2)Oc2ccccc21	11µM*!
CCC1CCCCN1CCCNC(=O)c1cc2c(Cl)nc3ccc(C)cc3c2s1 (stereo not drawn)	3.5µM*
COc1ccc(NC(=O)CSC2=Nc3ccccc3C3=NC(CCC(=O)NC4CCCCC4)C(=O)N23)cc1 (stereo not drawn)	44%
COC1C(=O)N(C2CCN(C(=O)CCc3c[nH]c4ccccc34)CC2)C12CCOCC2 (stereo not drawn)	-11%
COCCNc1ncc(-c2ccc(O)cc2)c2c1OCC2	6%[44.1 µM]
CN1C(=O)CCCCC1C(=O)N1CCCCC1 (stereo not drawn)	11%
COc1ccc2c(CNCc3ccc(Cl)cc3)c(C(=O)O)n(Cc3ccccc3C)c2c1	11µM*
CCCCNc1ncc(C(=O)O)c(COC)n1	i
c1cc(-c2nc(CC3CCNC3)no2)ccn1 (stereo not drawn)	i
Cc1ccccc1C(=O)N1CCC(C(=O)Nc2ccc(F)cc2F)CC1	38%
